KinaseGlo FLuc – Counterscreen for Luciferase (Kinase-Glo TM) Inhibition. actives 0.28% (n = 200,000). AID 1379, 2008. Luciferin 4-monooxygenase (Photuris pensylvanica), Q27757. Kinase-Glo luciferase, ATP luminescence, 8 min. Potency, µM (series often up to 38.3 µM), without a hit: at the top dose activity change, negative = inhibition, most hits filed as inhibitors; further: on the % scale 0 is the no-effect control and ±100 the full control effect; nearly all actives have a fitted effect of over 60% in size
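Compound is pinned into ATP-containing buffer (10 uM ATP, imidazole pH 7.2, 7 mM MgCl2). Kinase-Glo luciferase reagent is then added. Light output is recorded following an 8-min room-temperature incubation.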
NPC1 prom act – qHTS Assay for NPC1 Promoter Activators; Huh7 NPC1 promoter luciferase reporter, 24 h; Potency, µM (series often up to 9.22 µM), for the others: at the highest dose activation, usual class: activators; actives 2.4% (n = 320,000); further: % of control where 0% means no effect; nearly all actives have a fitted effect of over 60% in size
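NPC1 promoter–luciferase Huh7 cells; 24 h compound; luminescence.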
SMN2 splice up – qHTS Assay for Enhancers of SMN2 Splice Variant Expression. Potency, µM (doses to about 46.1 µM), for the others: top-dose activity change, positive = activation, usual class: activators. HEK293 SMN2-luciferase splicing reporter, luminescence, 30-36 h. AID 1458, 2008. actives 2.8% (n = 210,000); further: % of control where 0% means no effect; nearly all actives have a fitted effect of over 55% in size
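HEK293 cells carry an SMN2 […]–luciferase reporter in which exon 7 inclusion puts luciferase in frame. Cells were plated 10-12 h before compound addition, then incubated 30-36 h at 37C. ONE-Glo luminescence was read; sodium butyrate at 4.5 mM final served as control.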
Rab9 promoter act – qHTS Assay for Rab9 Promoter Activators; AID 485297, 2010; Potency, µM (titrated, usually from 9.22 µM), without a hit: at the top dose activation, negative = inhibition, hits mostly activators; Huh7 Rab9 promoter-luciferase reporter, luminescence, 24 h; actives 2.8% (n = 320,000); further: % of control where 0% means no effect; nearly all actives have a fitted effect of over 60% in size
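Huh7 reporter line, Rab9 promoter upstream of luciferase. Compound exposure 24 h at 37 °C in reduced-serum medium with 10% FBS. Read-out: luminescence.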
ELG1 genotoxic – qHTS screen for small molecules that induce genotoxicity in human embryonic kidney (HEK293T) cells expressing luciferase-tagged ELG1. actives 1.3% (n = 330,000). Potency, µM (top dose mostly 46 µM), for the others: at the top dose activity change, positive = activation, actives largely listed as activators. HEK293T ELG1-luciferase reporter, luminescence, 16 h. AID 504466, 2011; further: % of control where 0% means no effect; nearly all actives have a fitted effect of over 60% in size
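DMSO vehicle served as control against compound-treated ELG1-luciferase HEK293T cells; exposure lasted 16 hr at 37 °C and 5% CO2, followed by ONE-Glo luminescence detection after 30 min.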
FLuc counter – qHTS profiling assay for firefly luciferase inhibitor/activator using purifed enzyme and Km concentrations of substrates (counterscreen for miR-21 project). Luciferin 4-monooxygenase (Photinus pyralis), P08659. purified FLuc, Km substrates, luminescence inhibition. Potency, µM (doses to about 57.5 µM), for inactives: top-dose activity change, negative = inhibition, most hits filed as inhibitors. actives 6.9% (n = 360,000). AID 588342, 2011;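 further: plate controls were vehicle for no effect and reference inhibitor for full effect; nearly all actives have a fitted effect of over 55% in size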
Target sequence (P08659 whole entry, looked up): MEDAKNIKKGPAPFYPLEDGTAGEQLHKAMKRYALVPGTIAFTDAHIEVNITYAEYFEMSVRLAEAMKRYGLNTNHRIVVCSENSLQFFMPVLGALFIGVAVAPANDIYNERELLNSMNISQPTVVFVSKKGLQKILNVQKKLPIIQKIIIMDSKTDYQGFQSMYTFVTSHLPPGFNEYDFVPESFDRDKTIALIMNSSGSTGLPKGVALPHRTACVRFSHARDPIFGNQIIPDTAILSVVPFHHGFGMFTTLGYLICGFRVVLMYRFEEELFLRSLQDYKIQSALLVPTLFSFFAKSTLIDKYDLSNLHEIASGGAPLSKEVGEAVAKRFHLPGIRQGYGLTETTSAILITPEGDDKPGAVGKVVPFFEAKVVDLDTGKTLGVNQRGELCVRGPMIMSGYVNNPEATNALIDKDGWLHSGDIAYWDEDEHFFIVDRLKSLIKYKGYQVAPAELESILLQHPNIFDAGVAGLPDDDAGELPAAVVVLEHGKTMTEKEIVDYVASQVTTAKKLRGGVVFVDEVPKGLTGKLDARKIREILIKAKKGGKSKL
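Biochemical qHTS of compounds, final roughly 60 µM downward over six points, against 10 nM purified firefly luciferase using Km concentrations of substrates (10 uM D-luciferin, 10 uM ATP) in Tris acetate pH 7.5 buffer; luminescence output.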
An asterisk follows results filed as active; ? = inconclusive; · = no result shown; [ ] = another dose, or the depositor's remark. This is a sample that favours compounds with a hit; in the whole collection about 7.5% have one here. The call rests on the fitted dose curve; in most records, active means well fitted curve in the direction sought with a large enough effect; inconclusive means small, poorly fitted or top-dose-only effect, or another doubt; inactive means no such curve, though single readings can be large; an effect the other way counts as inactive or inconclusive. Potency means the concentration at half of the fitted maximal effect.

SMILES	KinaseGlo FLuc	NPC1 prom act	SMN2 splice up	Rab9 promoter act	ELG1 genotoxic	FLuc counter
COc1ccc(Cl)cc1Nc1nc(-c2sc(NC(=O)c3ccco3)nc2C)cs1	-12.4%	-8.7%	-4.1%	-3.6%	-8.2%	?
CCNC(=S)N/N=C/c1ccc(C(=O)O)cc1	?	1.1%	-16.9%	-1.3%	-9.8%	1.2%
COc1ccc(C(=O)Nc2cccc(C(C)=O)c2)cc1OC	-16.7%	18.2%	14.0%	6.7%	18.4%	?
Cc1sc(NC(=S)NC(=O)c2ccc(C(C)(C)C)cc2)c(C#N)c1C	-4.0%	-4.3%	?	-1.7%	-0.4%	-11.4%
O=C(NCCOc1ccccc1)c1cncc(Br)c1	4.3%	?	5.3%	?	16.4µM*	?
Cn1c(/C(C#N)=C/c2ccccc2Br)nc2ccccc21	·	·	4.5%	·	·	7.57µM*
C/C(CC(=O)Nc1ccc(Cl)c(C(F)(F)F)c1)=N\NC(=O)c1ccccc1O	-0.6%	0.6%	9.8%[1.84 µM]	-0.6%	-5.8%	16.9µM*
O=C(O)CNC(=O)c1ccccc1O	-2.3%[7.66 µM]	·	-12.7%[9.22 µM]	·	·	·
O=C(Nc1nnc(-c2cccs2)o1)c1cc(-c2ccccc2)nc2ccccc12	-0.1%	-3.4%	-92.1%	-2.4%	-8.2%	19µM*
Cc1ccccc1CC(=O)N1CCCC(CNC(=O)c2ccc(F)cc2)C1 (stereo not given)	·	7.7%	·	-1.1%	0.4%	0.4%
Cc1ccc(-c2nn(-c3ccccc3)cc2C(N)=O)o1	-0.6%	0.7%	18.0%	-4.5%	-0.1%	?
Cc1ccsc1/C=C/c1ccc2cccc(O)c2n1	-22.2%	?	?	3.55µM*	9.2µM*	2.69µM*
c1ccc(CNc2ncnc3nc[nH]c23)nc1	0.0%	-1.6%	-7.0%	-2.7%	-2.0%	9.3%
O=C(NC1=NCCS1)c1cc(-c2ccc(-c3ccccc3)cc2)nc2ccccc12	-4.1%	3.98µM*	-6.9%[1.84 µM]	1.78µM*	13.5%	0.849µM*
CC1Oc2ccccc2C=C1/C=N/Nc1ccc(C(=O)O)cc1 (stereo not given)	·	?	·	?	1.16µM*	0.536µM*
COc1cc(Cl)ccc1OCc1cc(C(=O)N[C@H]2CCCCNC2=O)no1	·	?	·	?	14.4%	3.38µM*
Cc1ccc(/C=N/Nc2nnc(Cl)c3ccccc23)cc1	?	?	4.47µM*	?	2.31µM*	0.601µM*
Cc1cc(C)nc(SCc2cn3c(C)cccc3n2)n1	·	1.2%	·	-2.1%	-0.3%	-19.2%
C[C@@H]1C(=O)OC[C@H]1NC(=O)OCc1ccccc1	·	-0.5%	·	-3.3%	2.7%	3.0%
Cc1ccc(C)c(OCc2cc(C(=O)N3CCNC(=O)C3)no2)c1	·	-6.2%	·	11.1%	-0.1%	5.5%
Cc1ccc(-c2cc(C(=O)N/N=C/C(Br)=C/c3ccccc3)n[nH]2)o1	0.8%	-3.4%	-2.2%	21.7%	-2.5%	23.9µM*
CCNNC(=O)C(O)(Cc1ccccc1)Cc1ccccc1	·	1.0%	·	-0.6%	-2.3%	0.5%
Cc1cc(SCC(=O)NC(=O)c2cccn2C)nc2ccccc12	·	0.7%	·	-0.9%	-0.3%	-15.7%
N#C/C(=C\c1cccnc1)C(=O)NC1CCCCC1	1.3%	-2.2%	?	-4.1%	13.9%	1.6%
COc1ccc(N=Cc2c[nH][nH]c2=O)cc1	-6.3%	2.3%	-7.2%	0.8%[1.84 µM]	3.4%	-15.4%
Cc1nc2ccccc2cc1OCc1ccccc1	-2.3%	-8.5%	-63.3%	-11.8%	-1.8%	16.9µM*
Cc1cc(C)c(NC(=O)Cn2nnc3sc4c(c3c2=O)CCC(C(C)(C)C)C4)c(C)c1 (stereo not given)	·	·	-3.5%	·	·	2.6%

Screens deposited in PubChem by National Center for Advancing Translational Sciences (NCATS).
